Results from the supplement of paper PMC8975748.
Where a name gives a salt, the structure may show the parent alone. ± gives the standard deviation of the averaged measurements.

Assays:
[1] = test system: Saccharomyces cerevisiae BY4741 SeMeCo community; test: mean cell size (pixel area) (pixels); higher = larger cells; conditions: 10 µM; 24 h; SM minimal medium
Method in brief: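 The test system was a fluorescent Saccharomyces cerevisiae BY4741 community with four plasmids, each restoring one auxotrophy and carrying a fluorescent marker. Cells were grown for 24 h in SM medium with drug at a final 10 µM in 384-well plates, then fixed with paraformaldehyde and imaged by automated confocal microscopy for Harmony analysis of mean cell pixel area per well. Values represent the average of 3 replicates. Same SeMeCo high-content imaging drug screen: Selleck FDA-approved drugs at 10 µM, 24 h in SM medium, 384-well plates, 3 replicates.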

[2] = test system: Saccharomyces cerevisiae BY4741 SeMeCo community; test: z-score of subpopulation abundance vs DMSO median, subpopulation auxotrophic for L; higher = larger share of this subpopulation than in DMSO controls; conditions: 10 µM; 24 h; SM minimal medium; subpopulation (auxotrophy): L
Method in brief: (§1)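 A community of Saccharomyces cerevisiae BY4741 was built from four plasmids that each restored one auxotrophy and encoded a distinct fluorescent protein. Pre-grown overnight to OD600 1.0 and diluted to 0.3, it was dispensed at 70 µl into 384-well plates acoustically predosed with library drugs for a final 10 µM, and grown 24 h in minimal SM medium. Cells were then paraformaldehyde-fixed and imaged by automated confocal microscopy. Thresholds and autofluorescence correction came from single-auxotroph fluorescent strains, and each subpopulation's abundance was scored as a z-score relative to the vehicle-well median.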

[3] = test system: Saccharomyces cerevisiae BY4741 SeMeCo community; test: z-score of subpopulation abundance vs DMSO median, subpopulation auxotrophic for U; higher = larger share of this subpopulation than in DMSO controls; conditions: 10 µM; 24 h; SM minimal medium; subpopulation (auxotrophy): U
Method in brief: as §1

[4] = test system: Saccharomyces cerevisiae BY4741 SeMeCo community; test: z-score of subpopulation abundance vs DMSO median, subpopulation auxotrophic for H; higher = larger share of this subpopulation than in DMSO controls; conditions: 10 µM; 24 h; SM minimal medium; subpopulation (auxotrophy): H
Method in brief: as §1

[5] = test system: Saccharomyces cerevisiae BY4741 SeMeCo community; test: z-score of subpopulation abundance vs DMSO median, subpopulation auxotrophic for LU; higher = larger share of this subpopulation than in DMSO controls; conditions: 10 µM; 24 h; SM minimal medium; subpopulation (auxotrophy): LU
Method in brief: as §1

[6] = test system: Saccharomyces cerevisiae BY4741 SeMeCo community; test: z-score of subpopulation abundance vs DMSO median, subpopulation auxotrophic for LM; higher = larger share of this subpopulation than in DMSO controls; conditions: 10 µM; 24 h; SM minimal medium; subpopulation (auxotrophy): LM
Method in brief: as §1

[7] = test system: Saccharomyces cerevisiae BY4741 SeMeCo community; test: z-score of subpopulation abundance vs DMSO median, subpopulation auxotrophic for HM; higher = larger share of this subpopulation than in DMSO controls; conditions: 10 µM; 24 h; SM minimal medium; subpopulation (auxotrophy): HM
Method in brief: as §1

[8] = test system: Saccharomyces cerevisiae BY4741 SeMeCo community; test: z-score of subpopulation abundance vs DMSO median, subpopulation auxotrophic for HU; higher = larger share of this subpopulation than in DMSO controls; conditions: 10 µM; 24 h; SM minimal medium; subpopulation (auxotrophy): HU
Method in brief: as §1

[9] = test system: Saccharomyces cerevisiae BY4741 SeMeCo community; test: z-score of subpopulation abundance vs DMSO median, subpopulation auxotrophic for UM; higher = larger share of this subpopulation than in DMSO controls; conditions: 10 µM; 24 h; SM minimal medium; subpopulation (auxotrophy): UM
Method in brief: as §1

[10] = test system: Saccharomyces cerevisiae BY4741 SeMeCo community; test: z-score of subpopulation abundance vs DMSO median, subpopulation auxotrophic for HL; higher = larger share of this subpopulation than in DMSO controls; conditions: 10 µM; 24 h; SM minimal medium; subpopulation (auxotrophy): HL
Method in brief: as §1

[11] = test system: Saccharomyces cerevisiae BY4741 SeMeCo community; test: z-score of subpopulation abundance vs DMSO median, subpopulation auxotrophic for HLU; higher = larger share of this subpopulation than in DMSO controls; conditions: 10 µM; 24 h; SM minimal medium; subpopulation (auxotrophy): HLU
Method in brief: as §1

[12] = test system: Saccharomyces cerevisiae BY4741 SeMeCo community; test: z-score of subpopulation abundance vs DMSO median, subpopulation auxotrophic for HLM; higher = larger share of this subpopulation than in DMSO controls; conditions: 10 µM; 24 h; SM minimal medium; subpopulation (auxotrophy): HLM
Method in brief: as §1

[13] = test system: Saccharomyces cerevisiae BY4741 SeMeCo community; test: z-score of subpopulation abundance vs DMSO median, subpopulation auxotrophic for LUM; higher = larger share of this subpopulation than in DMSO controls; conditions: 10 µM; 24 h; SM minimal medium; subpopulation (auxotrophy): LUM
Method in brief: as §1

[14] = test system: Saccharomyces cerevisiae BY4741 SeMeCo community; test: z-score of subpopulation abundance vs DMSO median, subpopulation auxotrophic for HLUM; higher = larger share of this subpopulation than in DMSO controls; conditions: 10 µM; 24 h; SM minimal medium; subpopulation (auxotrophy): HLUM
Method in brief: as §1

[15] = test system: Saccharomyces cerevisiae BY4741 SeMeCo community; test: z-score of prototroph abundance vs DMSO median; higher = larger share of this subpopulation than in DMSO controls; conditions: 10 µM; 24 h; SM minimal medium; subpopulation (auxotrophy): Prototroph
Method in brief: as §1

[16] = test system: Saccharomyces cerevisiae BY4741 SeMeCo community; test: z-score of subpopulation abundance vs DMSO median, subpopulation auxotrophic for HUM; higher = larger share of this subpopulation than in DMSO controls; conditions: 10 µM; 24 h; SM minimal medium; subpopulation (auxotrophy): HUM
Method in brief: as §1

[17] = test system: Saccharomyces cerevisiae BY4741 SeMeCo community; test: z-score of subpopulation abundance vs DMSO median, subpopulation auxotrophic for M; higher = larger share of this subpopulation than in DMSO controls; conditions: 10 µM; 24 h; SM minimal medium; subpopulation (auxotrophy): M
Method in brief: as §1

| Structure (SMILES) | mean cell size [1] | z-score of subpopulation abundance [2] | z-score of subpopulation abundance [3] | z-score of subpopulation abundance [4] | z-score of subpopulation abundance [5] | z-score of subpopulation abundance [6] | z-score of subpopulation abundance [7] | z-score of subpopulation abundance [8] | z-score of subpopulation abundance [9] | z-score of subpopulation abundance [10] | z-score of subpopulation abundance [11] | z-score of subpopulation abundance [12] | z-score of subpopulation abundance [13] | z-score of subpopulation abundance [14] | z-score of prototroph abundance [15] | z-score of subpopulation abundance [16] | z-score of subpopulation abundance [17] |
| --- | --- | --- | --- | --- | --- | --- | --- | --- | --- | --- | --- | --- | --- | --- | --- | --- | --- |
| CCCCCCCCCCCCCCCCCCOP(=O)([O-])OC1CC[N+](C)(C)CC1 [Perifosine (KRX-0401)] | 9.8 ± 0.56 | -0.46 | -2.84 | 3.48 | 12.1 | 1.78 | 12.7 | 8.89 | 7.06 | 18.8 | 13.3 | 31.5 | 10.2 | 180 |  |  |  |
| Cc1ncc([N+](=O)[O-])n1CCOC(=O)c1ccccc1 [Metronidazole Benzoate] |  |  | -0.16 | -1.17 | -1.05 | -0.57 | 0.12 | -1 | -0.26 | -0.69 | -1.28 | -0.79 | -1.13 | -0.51 | 0.95 | -0.37 |  |
| CCOC(=O)C1=C(C)NC(C)=C(C(=O)OC)C1c1cccc(Cl)c1Cl (configuration not stated) [Felodipine] |  | 1.68 | -6.72 | 3.29 | -6.85 | 4.88 | 4.69 |  |  | 4.71 | -3.41 |  | -4.09 | -1.13 | 2.53 |  |  |
| COc1ccc2cc([C@H](C)C(=O)O)ccc2c1 [Naproxen Sodium] | 12.84 ± 0.07 | 0.02 | -1.01 | -0.42 | -0.46 | -0.16 | -0.61 | -1.5 | -2.49 | 0.47 | 0 |  | -0.75 | -0.52 | 1.33 | -2.32 |  |
| CCN(CC)CC#CCOC(=O)C(O)(c1ccccc1)C1CCCCC1 (configuration not stated) [Oxybutynin chloride] |  |  | -0.51 | -0.41 | -1.2 | -0.32 | 0.06 |  | -1.11 | -0.93 | -0.57 | -0.24 | -0.46 | -0.26 | 1.15 | -0.97 |  |
| CN1CCOC(c2ccccc2)c2ccccc2C1 (configuration not stated) [Nefopam HCl] |  | -1.02 | 0.26 | -0.62 | 0.08 | -0.2 | -0.51 | 0.21 | 0.37 | -0.63 | -0.39 |  | -0.26 | -0.19 | 0.32 | -0.51 |  |
| CC(C(=O)O)c1ccc2c(c1)CC(=O)c1ccccc1S2 (configuration not stated) [Zaltoprofen] | 12.82 ± 0.12 | -0.47 | 0.2 |  | -0.2 |  | 0.46 | -0.7 |  | -0.14 | -0.03 | 0.64 |  | -0.59 | 0.63 |  |  |
| CC(C)N1CCN(c2ccc(OCC3COC(Cn4cncn4)(c4ccc(Cl)cc4Cl)O3)cc2)CC1 (configuration not stated) [Terconazole] | 12.1 ± 0.043 | 0.04 | -0.27 | -0.38 | -0.65 | -0.49 |  | -0.58 | -0.8 | -0.76 | -0.59 | -0.59 | -0.86 | -0.55 |  |  |  |
| O=C(O)C1=C(CSc2nnnn2CS(=O)(=O)O)CS[C@@H]2[C@H](NC(=O)[C@H](O)c3ccccc3)C(=O)N12 [Cefonicid sodium] | 12.47 ± 0.07 | -0.08 | 0.61 | 0.28 | 0.98 | -0.87 | -0.77 | 0.75 | 0.3 | 0.41 | 0.39 | 0.46 | -0.25 |  |  |  |  |
| C[C@H]1[C@H](NC(=O)/C(=N\OC(C)(C)C(=O)O)c2csc(N)n2)C(=O)N1S(=O)(=O)O [Aztreonam] |  |  | -0.07 | -0.29 | 0.39 | 0.99 | 0.36 | -0.08 | 0.13 | 0.25 | 0.52 | 1.34 | 0.97 | 0.34 | -0.5 | -0.1 |  |
| CC1(C)S[C@@H]2[C@H](NC(=O)[C@H](N)c3ccccc3)C(=O)N2[C@H]1C(=O)OCOC(=O)[C@@H]1N2C(=O)C[C@H]2S(=O)(=O)C1(C)C [Sultamicillin] | 12.26 ± 0.082 | 1.05 | 0.83 | 1.56 | 0.83 | 0.38 | 0.78 | 2.39 | 0.83 | 2.28 | 1.83 | 1.63 |  | 0.86 | -1.74 |  |  |
| CC(C)c1nc(N(C)S(C)(=O)=O)nc(-c2ccc(F)cc2)c1/C=C/[C@@H](O)C[C@@H](O)CC(=O)O [Rosuvastatin Calcium] | 11.6 ± 0.2 | 0.29 | 0.59 | 0.06 | 1.26 | -1.44 | 3.45 | 2.1 | 2.31 | 0.38 | 1.41 |  | 1.01 | 0.9 | -1.23 |  |  |
| c1cnc(N2CCN(Cc3ccc4c(c3)OCO4)CC2)nc1 [Piribedil] | 12.6 ± 0.18 |  | 0.44 | 0.27 | 0.48 | 0.32 | 0.27 | -0.25 | -0.82 | 0.51 | 0.22 | 1.03 |  | -0.28 | -0.35 | -0.11 |  |
| OC(Cn1cncn1)(Cn1cncn1)c1ccc(F)cc1F [Fluconazole] | 11.98 ± 0.059 | -0.88 | -0.29 | -2.16 | -1.41 | -0.76 | -1.78 |  | -0.52 | -1.18 | -1.51 |  | -0.64 | -1.38 |  | -1.16 |  |
| Cc1c(C(N)=O)cc([N+](=O)[O-])cc1[N+](=O)[O-] [Dinitolmide] | 12.4 ± 0.22 |  | 0.48 | -0.33 | 1.05 | 0.46 | -0.5 | 0.78 | 0.34 | -0.36 | -0.18 | -0.3 | -0.13 | 0.38 | -0.01 | -0.56 |  |
| CC1CCc2c(N3CCC(O)CC3)c(F)cc3c(=O)c(C(=O)O)cn1c23 (configuration not stated) [Nadifloxacin] | 12.6 ± 0.13 | 0.77 | 0.05 | -0.1 | 0.62 | 0.06 | 0 | 0.43 | -0.28 | 0 |  | 0.15 | 0.27 | 0.26 |  | -0.22 | 0.33 |
